# 12-LOX inh: blocks human arachidonate 12S-lipoxygenase; P18054; purified 12hLO, xylenol orange hydroperoxide absorbance; Potency, µM (top dose mostly 108 µM), without a hit: top-dose activity change, negative = inhibition, most hits filed as inhibitors; 580,000 tested, 1.1% active; AID 1671190; further: potency means the concentration at half of the fitted maximal effect
# Target sequence (P18054 whole entry, looked up): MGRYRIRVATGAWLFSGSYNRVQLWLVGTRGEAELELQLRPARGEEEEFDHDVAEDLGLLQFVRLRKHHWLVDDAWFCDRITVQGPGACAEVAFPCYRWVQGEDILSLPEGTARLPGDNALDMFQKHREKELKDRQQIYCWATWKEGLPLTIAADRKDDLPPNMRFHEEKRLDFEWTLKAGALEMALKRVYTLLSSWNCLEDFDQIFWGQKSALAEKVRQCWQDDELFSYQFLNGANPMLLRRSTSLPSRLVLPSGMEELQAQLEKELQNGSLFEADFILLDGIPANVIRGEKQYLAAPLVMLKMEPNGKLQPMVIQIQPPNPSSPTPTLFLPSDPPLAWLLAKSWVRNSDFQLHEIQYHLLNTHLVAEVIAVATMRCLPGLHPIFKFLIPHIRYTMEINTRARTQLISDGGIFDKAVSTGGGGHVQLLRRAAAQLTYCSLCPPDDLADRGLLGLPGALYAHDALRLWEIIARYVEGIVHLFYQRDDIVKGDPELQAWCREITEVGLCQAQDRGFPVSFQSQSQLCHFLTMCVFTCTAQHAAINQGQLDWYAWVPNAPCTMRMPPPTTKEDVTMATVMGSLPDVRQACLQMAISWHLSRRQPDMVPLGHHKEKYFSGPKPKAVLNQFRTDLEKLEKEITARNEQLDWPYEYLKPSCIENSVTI
#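 Purified human 12hLO (150 nM final) in 25 mM Hepes, 0.01% Triton X-100, pH 7.0 was preincubated 15 min at room temperature with compound. Then 40 uM arachidonic acid was added, 30 min. Hydroperoxide was read by Fe-XO absorbance ratio 573/405 nm.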
# TDP1 cell CPT: growth inhibition of DT40 Tdp1-/-;hTDP1 cells with camptothecin (screen for TDP1 inhibitors). Potency, µM (series often up to 46.2 µM), without a hit: top-dose activity change, negative = growth inhibition, most hits filed as inhibitors. AID 686979. chicken DT40 Tdp1-/-;hTDP1 cells + 20 nM CPT, ATP luminescence, 48 h. 420,000 tested, 12% active; further: potency means the concentration at half of the fitted maximal effect; nearly all actives have a fitted effect of over 55% in size
#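 Cell growth measured by CellTiter-Glo luminescence after a minimum 48 h, 37 C compound exposure with 20 nM CPT in Tdp1-knockout DT40 cells stably expressing hTDP1, seeded 400/well; qHTS titration format.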
# HT1080 IDH1KD tx: HT-1080 IDH1 knockdown cell toxicity (counter line); HT-1080 IDH1 knockdown viability, ATP luminescence, 48 h; Potency, µM (highest dose often 46.1 µM), for the others: top-dose activity, negative = toxicity, most hits filed as cytotoxic; 360,000 tested, 2% active; AID 686971;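 further: potency means the concentration at half of the fitted maximal effect; 0% = DMSO wells and -100% = cell-free medium wells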
#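 Using the IDH1-knockdown HT-1080 line run in the same batch and compound series as the NT line, viability after 48 h at 37 °C was determined by CellTiter-Glo luminescence and expressed as % activity.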
# HT1080NT lethal: kills 2HG-producing HT-1080-NT fibrosarcoma cells; 360,000 tested, 1.6% active; HT-1080-NT fibrosarcoma viability, CellTiter-Glo ATP luminescence, 48 h; Potency, µM (series often up to 46.1 µM), without a hit: at the highest dose activity, negative = less viability, usual class: cytotoxic; AID 686970;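 further: NT is the 2HG producing partner of a matched IDH1 knockdown line; potency means the concentration at half of the fitted maximal effect; 0% = DMSO-treated cells and -100% = media-only wells without cells; nearly all actives have a fitted effect of over 55% in size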
#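 Viability by CellTiter-Glo luminescence after 48 h compound exposure at 37C of HT-1080-NT cells (750/well, RPMI, 5% FBS). % activity scaled between DMSO wells and medium-only wells, then curve-fitted and categorized by curve class.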
# DT40 TDP1 no CPT: qHTS for Inhibitors of human tyrosyl-DNA phosphodiesterase 1 (TDP1): qHTS in cells in absence of CPT. DT40 Tdp1-/- hTDP1 cells, no CPT, ATP luminescence, 48 h. Potency, µM (doses to about 46.2 µM), without a hit: top-dose activity change, negative = growth inhibition, most hits filed as inhibitors. 420,000 tested, 15% active; further: potency means the concentration at half of the fitted maximal effect; nearly all actives have a fitted effect of over 55% in size
#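 No-CPT arm: Tdp1-/-;hTDP1 DT40 cells (400/well) plus compounds, incubated ≥48 hr at 37 °C. Readout CellTiter-Glo luminescence.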
# IL1B secr inh: blocks inflammasome-driven IL-1 beta release | 360,000 tested, 4.7% active | THP-1 LPS/ATP IL-1B secretion, AlphaLISA, 16 h; stronger effect = lower value | activity change, % at 57.5 µM; in the data active means activity change below about -50%; inconclusive means mostly about -30% to -49%
#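 THP-1 cells pretreated 1 hr with compounds (up to 57.5 uM final), then stimulated with LPS (250 ng/mL final) plus ATP (1.25 mM final); secreted IL-1B measured by AlphaLISA after 16 hr, decreased signal indicating inhibition.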
# The depositor's hits bear a star; i = inactive; ? = inconclusive; . = no result shown; [ ] = dose if it differs, or a comment. This is one part of a sample in which hits are shown more often than they occur. Unless noted, the call rests on the fitted dose curve; in most records, active means well fitted curve in the direction sought with a large enough effect; inconclusive means small, poorly fitted or top-dose-only effect, or another doubt; inactive means no such curve, though single readings can be large; an effect the other way counts as inactive or inconclusive. Unless noted, on the % scale 0 is the no-effect control and ±100 the full control effect.
SMILES,12-LOX inh,TDP1 cell CPT,HT1080 IDH1KD tx,HT1080NT lethal,DT40 TDP1 no CPT,IL1B secr inh
COc1cccc(C(=O)/C=C2\Sc3ccccc3N2C)c1,?,?,-14%,-8%,?,-77*
COc1cccc(Oc2cn[nH]c2-c2ccc(O)cc2O)c1,?,9.2µM*,?,?,?,15
CC(C)(C)N=C1NN=C(c2ccc(S(=O)(=O)N3CCCCC3)cc2)CS1,?,16µM*,-15%,-21%,?,-30
O=C(CCc1ncc(-c2ccc(F)cc2)o1)N1CCN(S(=O)(=O)c2ccc(F)cc2F)CC1,16%,.,.,.,.,.
COCCOC(=O)C1=C(C)N=C2SC=C(CC(=O)NCc3ccco3)N2C1c1ccccc1OC (configuration not stated),35%,.,.,.,.,.
COc1ccc(CNC(=O)C[C@H]2C[C@H](C(=O)N3CCCCC3)[C@@]3(CCc4ccccc4)c4[nH]c5cc(-c6ccco6)ccc5c4CCN3C2=O)cc1OC,.,?,0%,4%,?,-24
Cc1ccccc1CC(=O)c1ccc(O)c(C)c1O,?,-21%,?,?,?,-55*
CC(Nc1nc(-c2ccccc2O)nc2ccccc12)c1ccccc1 (configuration not stated),-13%,?,?,?,?,21
O=C(NNC(=O)c1cccnc1SCc1cccc([N+](=O)[O-])c1)c1cccnc1,10%,0%,-11%,-3%,?,25
O=C(c1cnc(N2CCCCC2)c2ccccc12)N1CCN(c2ccc(Cl)cc2)CC1,-24%,15µM*,.,.,23µM*,.
O=[N+]([O-])c1cccc(COc2ccc(CN3CCCCC3)cc2)c1,11%,21µM*,-3%,-6%,23µM*,-12
Cc1ccc(Cl)cc1N1CCN(C(c2ccc(C#N)cc2)c2nnnn2C2CCCC2)CC1 (configuration not stated),-9%,-25%,1%,5%,-25%,-5
Cc1[nH]c2ccccc2c1/C=N/NC(=O)c1ccccc1,34%,-15%,-2%,3%,?,20
CC(=O)Nc1ccc(Nc2nc(C)c([N+](=O)[O-])c(Nc3ccccc3)n2)cc1,-2%,23µM*,?,-25%,18µM*,-24
COc1ccc(-c2noc(N3CCN(c4cccc(C)c4C)CC3)n2)cc1OC,-4%,18µM*,.,.,7.3µM*,.
Cc1ccc(NC(=O)[C@@H]2CCCN2S(=O)(=O)c2ccc(Cl)cc2)cc1,-25%,21µM*,-7%,24%,?,4
O=C(NCC1CCOCC1)c1cnc2n[nH]c(-c3ccccc3)c2n1,-2%[176 µM],.,.,.,.,.
COC(=O)[C@@H]1C[C@@]2(O)[C@H](O)[C@H](O)[C@H](O)C[C@H]2N1Cc1ccc(-c2ccccc2)cc1,104%,-29%,4%,0%,-8%,-71*
CCN(CC)/C(Sc1ccccc1)=C(/C(Cl)=C(Cl)Cl)[N+](=O)[O-],7.9µM*,21µM*,0%,10%,?,-7
O=C(Cc1c[nH]c2ccccc12)N/N=C/c1ccccc1O,-19%,16µM*,-6%,-27%,?,156
O=C(Cc1ccccc1)Nc1nccs1,0%,-17%,1%,-1%,-14%,-5
COc1cc(/C=C(/C#N)c2nc3ccccc3[nH]2)cc(Cl)c1OC(C)C,30%,.,.,.,.,.
CN(C)CCN(C)Cc1c2ccccc2c(CN(C)CCN(C)C)c2ccccc12,?,18µM*,21µM*,?,18µM*,-84*
COCC(=O)N[C@H]1CCN2C(=O)c3cc(Br)ccc3NC(=O)[C@@H]2C1,1%[176 µM],.,.,.,.,.
CCOC(=O)[C@]12CCCC=C1N(Cc1ccc3c(c1)OCO3)C(=O)[C@H](CC(=O)NCc1ccc(OC)c(OC)c1)C2,-1%,?,8%,3%,?,-5
SMILES,12-LOX inh,TDP1 cell CPT,HT1080 IDH1KD tx,HT1080NT lethal,DT40 TDP1 no CPT,IL1B secr inh
COc1cc2c(cc1OC)C(c1ccc3c(c1)OCO3)CC(=O)N2 (configuration not stated),-13%,5%,?,?,?,25
O=C(Cn1ncnn1)N1CCN(Cc2cnc[nH]2)CC(O)C1 (configuration not stated),46%,.,.,.,.,.
COc1ccc(NC(=O)c2oc3ccccc3c2NC(=O)C2CCCO2)cc1OC (configuration not stated),1%,?,-18%,-1%,18µM*,0
COC(=O)[C@@]1(C)CCC[C@@]2(C)c3ccc(O)c(C(C)C)c3CCC21 (some centres not stated),.,16µM*,.,.,10µM*,.
CCOc1ccc(-c2cc(C(=O)NCCc3ccc(OC)c(OC)c3)[nH]n2)cc1,7%,?,.,.,?,.
CCCCCn1nc(C(=O)Nc2cc(OC)c(OC)c(OC)c2)c2ccccc2c1=O,3%,.,.,.,.,.
C[C@H](O)c1onc(-c2ccccc2)c1C(=O)NC1CCCCC1,11%[176 µM],.,.,.,.,.
CC1=CC[C@H](CC=O)C1(C)C,5%[176 µM],.,.,.,.,.
O=C(C[C@@H]1C/C=C\C[C@H](NC(=O)OCC2c3ccccc3-c3ccccc32)C(=O)OC[C@H]2CCCN2C1=O)N[C@H](CO)Cc1ccccc1,?,4.6µM*,-10%,-12%,5.2µM*,-16
COc1cc(OC)c(/C=C2\SC(=O)N(CC(=O)Nc3ccccc3F)C2=O)c(OC)c1,-9%,?,1%,-1%,21µM*,-7
Cc1ccc(C2CC(c3cccs3)=NN2C(=O)CCl)cc1 (configuration not stated),?,2.6µM*,4.1µM*,4.6µM*,2.9µM*,-106*
Cc1cc(N2CCCC2)ccc1NC(=O)COc1cccc(C(F)(F)F)c1,-62%,8.2µM*,?,?,4.6µM*,-16
Cc1csc(C(C#N)C(=O)CN2CCCCCC2)n1 (configuration not stated),-21%,.,.,.,.,.
CCCCn1c(CNC(=O)c2cccs2)nc2ccccc21,28%,-13%,-7%,8%,?,5
Cc1cc([N+](=O)[O-])ccc1NC(=O)CCC(=O)N1CCCCC1,i,-5%,6%,9%,1%,39

# Screening results deposited in PubChem by National Center for Advancing Translational Sciences (NCATS).
